The entries come from a sample that favours hits as a whole.
TbPYK inhibitor: T. brucei pyruvate kinase inhibition. TbPYK enzyme, Kinase-Glo Plus ATP luminescence, 45 min. Potency, µM (top dose mostly 76.8 µM), inactives show top-dose activity, negative = inhibition, usual class: inhibitors. hit rate 0.12% among 410,000. AID 624173; further: potency means the concentration at half of the fitted maximal effect; on the % scale 0 is the no-effect control and ±100 the full control effect; nearly all actives have a fitted effect of over 50% in size
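Luminescent Kinase-Glo Plus end-point after 45 min room-temperature reaction of T. brucei pyruvate kinase started with 130 uM ADP (final). Buffer TEA 50 mM pH 7.2 with KCl, MgCl2, BSA, Tween-20; titration-based qHTS with fitted concentration-effect curves.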
Shiga inhibitor: Shiga toxin inhibition | Vero cells, Shiga toxin protein synthesis inhibition reporter | inhibition, % at 38.7 µM | hit rate 9.2% among 290,000 | AID 2315; in the data active means inhibition mostly above about 28%, no sharp cut-off; inactive means mostly below about 43%; further: 0% is about no effect
LmPK inh: blocks Leishmania mexicana pyruvate kinase activity. Q27686. purified LmPK, Kinase-Glo ATP luminescence, 1 h. Potency, µM (highest dose often 57.5 µM), for inactives: at the highest dose activity change, negative = inhibition, hits mostly inhibitors. hit rate 0.37% among 290,000. AID 1721; further: potency means the concentration at half of the fitted maximal effect; on the % scale 0 is the no-effect control and ±100 the full control effect
Target sequence (Q27686 whole entry, looked up): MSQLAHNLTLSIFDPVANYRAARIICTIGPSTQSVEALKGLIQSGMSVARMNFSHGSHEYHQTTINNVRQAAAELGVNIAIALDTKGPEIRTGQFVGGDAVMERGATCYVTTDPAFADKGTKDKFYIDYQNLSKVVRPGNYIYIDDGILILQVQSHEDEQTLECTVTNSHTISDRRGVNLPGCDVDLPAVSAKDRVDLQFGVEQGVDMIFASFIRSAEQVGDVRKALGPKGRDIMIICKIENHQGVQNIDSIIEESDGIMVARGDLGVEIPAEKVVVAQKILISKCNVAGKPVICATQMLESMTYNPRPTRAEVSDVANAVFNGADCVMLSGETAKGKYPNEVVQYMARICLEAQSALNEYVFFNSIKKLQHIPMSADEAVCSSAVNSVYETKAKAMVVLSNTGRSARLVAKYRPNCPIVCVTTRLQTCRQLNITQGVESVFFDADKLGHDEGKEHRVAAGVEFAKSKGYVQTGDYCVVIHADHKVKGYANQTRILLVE
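Purified LmPK (0.1 nM) converted ADP (0.1 mM) to ATP with PEP (0.5 mM) in imidazole buffer pH 7.2 with KCl and MgCl2, 1 h at room temperature. ATP was read by Kinase-Glo luminescence; data normalized to uninhibited and no-enzyme controls.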
RE007 growth inh: less growth of the S. pombe RE007 Vpr strain | Potency, µM (top dose mostly 92.2 µM), for the others: at the highest dose activity change, negative = less growth, actives largely listed as inhibitors | S. pombe RE007 Vpr strain, BacTiter-Glo ATP luminescence, 24 h | AID 651644 | hit rate 0.21% among 360,000; active means well fitted falling curve with a large enough effect; inconclusive means small, poorly fitted or top-dose-only effect; inactive means no such curve, though single readings can be large or run the other way; further: potency means the concentration at half of the fitted maximal effect; on the % scale 0 is the no-effect control and ±100 the full control effect; nearly all actives have a fitted effect of over 50% in size
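Fission yeast RE007 carrying one integrated HIV-1 vpr copy, seeded at OD 0.01 in PMG+AL medium with 23 nL pinned compound. Grown 24 h at 30 degrees; viability read by BacTiter-Glo luminescence after 5 min.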
Cycloheximide cs: affects cycloheximide protein synthesis inhibition readout, counter-screen | hit rate 12% among 300,000 | cell reporter, cycloheximide protein synthesis inhibition counterscreen | max response, %; in the data active means max response mostly above about 13%, no sharp cut-off; inactive means mostly below about 14%; further: read at 38.3 µM for the half of the compounds with a filed dose; 0% is about no effect
Giardia FBPA inh: blocks Giardia fructose-bisphosphate aldolase activity | Potency, µM (top dose mostly 59.6 µM), for inactives: at the highest dose activity, negative = inhibition, usual class: inhibitors | hit rate 0.71% among 290,000 | AID 2451 | A8B2U2 | purified Giardia FBPA; further: potency means the concentration at half of the fitted maximal effect; on the % scale 0 is the no-effect control and ±100 the full control effect; nearly all actives have a fitted effect of over 55% in size
Target sequence (A8B2U2 whole entry, looked up): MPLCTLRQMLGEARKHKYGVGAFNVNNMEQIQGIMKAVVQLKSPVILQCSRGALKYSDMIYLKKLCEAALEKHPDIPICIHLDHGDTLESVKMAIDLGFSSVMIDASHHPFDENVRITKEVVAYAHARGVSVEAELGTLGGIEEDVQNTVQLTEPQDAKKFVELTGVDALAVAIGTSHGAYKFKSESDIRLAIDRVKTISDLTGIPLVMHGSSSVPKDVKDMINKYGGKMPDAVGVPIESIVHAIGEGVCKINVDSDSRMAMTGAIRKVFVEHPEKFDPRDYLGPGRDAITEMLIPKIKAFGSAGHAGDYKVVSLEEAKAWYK
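Giardia FBPA (40 nM reagent) was preincubated 10 min at RT with compound (up to 57.5 uM final), then substrate plus GAPDH/TPI/NAD/arsenate coupling system with diaphorase/resazurin was added; resorufin fluorescence (525/598 nm) was read after 20 min.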
Starred values were filed as active, the others as inactive; ? = inconclusive; . = not tested or not shown; [ ] = remark or other dose. Unless noted, the call rests on the fitted dose curve; in most records, active means well fitted curve in the direction sought with a large enough effect; inconclusive means small, poorly fitted or top-dose-only effect, or another doubt; inactive means no such curve, though single readings can be large; an effect the other way counts as inactive or inconclusive.

SMILES | TbPYK inhibitor | Shiga inhibitor | LmPK inh | RE007 growth inh | Cycloheximide cs | Giardia FBPA inh
CCOc1ccc(Br)cc1CNc1ccc2c(c1)OCCO2 | -22.4% | 42.8 | 1.9% | -16.6% | 23.4* | -22.6%
N/C(Cc1cccs1)=N\OC(=O)COc1ccc(Br)cc1 | -2.3% | 23.4 | 0.1% | -8.7% | 30.2* | 0.1%
CCN(CC)C(=O)c1ccc(COc2ccccc2Cl)cc1 | 3.0% | 48.1* | 13.3% | 5.1% | 19.5 | 2.9%
Cn1nc(C(=O)Nc2nc3ccccc3[nH]2)c2ccccc2c1=O | 0.5% | 33.1 | -1.4% | 3.9% | 28.6* | -25.2%
N/C(=N\OC(=O)Cc1ccc(Cl)cc1)c1ccccn1 | -9.8% | 31.5 | -13.1% | 4.5% | 19.9* | 5.0%
C=CCn1c(C)cc(C(=O)CSc2nc3ccccc3c(=O)[nH]2)c1C | -28.3% | 90.0* | -1.1% | 8.4% | 63.2* | -16.3%
Cc1ccccc1C(=O)Nc1ccccc1C(=O)N/N=C\c1ccco1 | -16.5% | 0.4 | -10.8% | -7.8% | -5.7 | -18.1%
NC(=O)c1cccc([N+](=O)[O-])c1 | 0.0% | . | . | -0.4% | . | .
O=C(CC(c1ccccc1)c1ccccc1)NCC1CCCO1 (configuration not stated) | -6.2% | -15.7 | 0.5% | -2.0% | -3.5 | 6.6%
Cc1cc(C)nc(SCC(=O)Nc2ccc3c(c2)OCO3)n1 | -0.7% | 7.7 | 1.2% | -18.3% | 7.8 | 0.0%
O=C(O)c1ccc(N/N=C/c2cc3c(cc2[N+](=O)[O-])OCO3)cc1 | -13.4% | 42.2* | -3.5% | -9.3% | 17.4 | 4.1%
O=C(Nc1nc2c(s1)CCCC2)c1ccc(Br)o1 | -4.3% | 73.4* | ? | -13.5% | 23.2* | -11.3%
Cc1ccn2cc(-c3cccc(NC(=O)C(C)C)c3)nc2c1 | -15.9% | 34.6 | -7.0% | -13.0% | 22.5* | -11.4%
O=C(NCCc1ccccn1)c1ccc(OC(F)F)cc1 | -2.6% | 75.4* | -7.0% | 3.2% | 25.4* | 1.3%
COc1cc2c(cc1NC(=S)Nc1cccc3ccccc13)oc1ccccc12 | -9.2% | 103.0* | 6.3% | -19.8% | 34.9* | -26.4%
Cc1ccc(C(=O)Nc2ccc(-c3csc(C)n3)cc2)cc1 | 1.8% | 117.7* | 7.7% | -7.1% | 34.9* | -6.8%
COc1ccc(-c2nn(-c3ccc(C)c(Cl)c3)c3c2cnc2cc(OC)c(OC)cc23)cc1 | -13.7% | . | . | . | . | .
COc1ccc(CNC(=S)N/N=C/c2ccc(OC)c(OC)c2)cc1 | 2.0% | 17.4 | 1.1% | 0.2% | 20.6* | 1.3%
COCc1c(Br)c(C)nc2sc3c(=O)n(-c4cccc(Br)c4)nnc3c12 | 3.3% | . | . | . | . | .
Cc1cccc(C)c1NC(=O)/C(C#N)=C/c1ccc(-c2ccc(C(=O)O)cc2)o1 | -0.8% | 69.6* | -1.7% | -0.3% | 20.7* | -10.3%
Cc1cc(C)cc(NC(=O)c2ccc(S(=O)(=O)C(F)F)cc2)c1 | 0.1% | 20.9 | 0.6% | 0.8% | 8.1 | -2.6%
Oc1ccc(N=Nc2ccccc2)o1 | -4.7% | 42.1* | -17.5% | ? | 30.1* | -2.2%
O=C(O)CCn1c(SCCOc2ccccc2F)nc2ccccc21 | -2.8% | 5.2 | 0.0% | -4.6% | 18.0* | -19.6%
Cn1cc(Br)c(C(=O)NNC(=O)Cc2ccc(Cl)cc2)n1 | 6.0% | 0.8 | 8.8% | -16.8% | -2.1 | 3.3%
Brc1cccc(Nc2nc(-c3cccnc3)cs2)c1 | -3.3% | . | 0.3% | -5.6% | 25.3* | -4.4%
SMILES | TbPYK inhibitor | Shiga inhibitor | LmPK inh | RE007 growth inh | Cycloheximide cs | Giardia FBPA inh
O=C(Nc1ccc(OC(F)F)c(Cl)c1)Nc1ccc2c(c1)OCO2 | -7.5% | 42.2 | 0.9% | 1.9% | 25.6 | -3.2%
O=C(NCCCCNC(=O)c1ccccc1Cl)c1ccccc1Cl | 5.1% | -19.5 | 6.9% | -3.1% | 0.9 | 9.2%
CC(C)c1nn2c(=O)cc(COC(=O)c3ccccc3NC(=O)c3cccs3)nc2s1 | -2.4% | . | . | . | . | .
O=C(O)Cn1cc(C(=O)C2CC2)c2ccccc21 | 10.8% | -14.5 | -4.2% | 7.5% | -2.5 | 9.0%
CCN(c1ccccc1)S(=O)(=O)c1ccc(OC)c(NC(=O)Cc2ccc(F)cc2)c1 | -1.6% | . | . | -7.9% | . | .
CC1C(=O)Nc2ccc(S(=O)(=O)NCc3ccc(N(C)C)cc3)cc2NC1=O (configuration not stated) | 4.1% | . | . | . | . | .
CN(Cc1nc2ccccc2n1C)S(=O)(=O)c1ccc(F)cc1 | -2.9% | 26.4 | -1.3% | -10.9% | 16.0* | -0.2%
NOCc1ccccc1 | . | 36.1 | . | . | 32.2* | -19.5%
CC(C)(C)c1nnc(NC(=O)CCS(=O)(=O)c2ccccc2)s1 | -1.3% | 2.3 | -1.2% | 6.7% | -3.4 | -5.3%
Cc1ccc(OCC(=O)Nc2cccc(C(=O)OCc3cc(=O)n4cc(C)sc4n3)c2)cc1 | 3.0% | . | . | . | . | .
COc1ccc(-c2csc3nc[nH]c(=O)c23)cc1OC | -1.0% | 24.4 | 0.6% | 3.4% | -7.6 | -4.0%
CCn1ccc(C(=O)Nc2ncc(C)s2)n1 | -3.0% | 56.9* | -24.3% | -2.3% | 27.7* | .
CSc1ccc(CNC(=O)CCc2c(C)nn(-c3ccc(N4CCCC4)nn3)c2C)cc1 | -2.1% | . | . | . | . | .
CC(=O)c1ccc(N2C(=O)N(Cc3cc(C)ccc3C)c3ccccc3S2(=O)=O)cc1 | 3.3% | . | . | . | . | .
c1ccc(-c2noc(CC3CCCCC3)n2)nc1 | -2.5% | 81.8* | -2.8% | -1.4% | 49.8* | -3.9%
COc1ccc(CNC(=S)N/N=C/c2ccc(O)c(OC)c2)cc1 | -23.2% | 17.8 | -0.6% | 12.3% | -2.8 | -5.5%
CCCCOC(=O)c1ccc(NC(=O)C2CCCO2)cc1 (configuration not stated) | 0.4% | 66.6* | 0.4% | 10.1% | 35.5* | 5.7%
Cc1ccc(NC(=S)c2nc3ccccc3[nH]2)cc1 | -11.7% | 66.2* | ? | -34.8% | 71.8* | 7.2%
CCc1ccc(NC(=O)c2[nH]c(C)c(C(C)=O)c2C)cc1 | -5.6% | 56.3* | -5.0% | -4.7% | 41.6* | -15.3%
O=c1c(C=NCCCO)c(-c2ccccc2)[nH]n1-c1nc2ccccc2s1 | -1.6% | 38.5* | 7.3% | -16.7% | 27.5* | -1.3%
Cc1onc(-c2ccccc2Cl)c1C(=O)NC1C(=O)N2C1SC(C)(C)C2C(=O)O (configuration not stated) | . | . | . | . | . | -11.1%
CCCCOC(=O)/C=C/c1ccc(OC(=O)OC)c(OC(=O)OC)c1 | -4.4% | -13.2 | -0.4% | ? | -1.7 | 7.0%
c1ccc(Nc2cccc(Nc3ccccc3)n2)cc1 | 3.3% | 55.4* | 4.8% | ? | 34.5* | -20.9%
Cc1cc(=O)[nH]c(SCC(=O)N2CCN(C(=O)c3ccco3)CC2)n1 | 14.5% | . | . | 2.8% | . | .

Screens (PubChem)
